Inhibition data for 33 compounds are collected here from ChEMBL document CHEMBL3433997, “St. Jude Leishmania screening dataset” (2016).

Format in all cases: functional
Test [1] has as its target Solute carrier family 2, facilitated glucose transporter member 1 (Homo sapiens) (UniProt P11166). Nature of the test: ST_JUDE_LEISH: Cytotoxicity at 2uM final concentration against transgenic Leishmania Mexicana promastigotes LmGLUT1 that are glucose transport deficient and complemented with the human glucose transporter GLUT1. Activity is measured by DNA content using SYBR green in vitro.

Test [2] has as its target Hexose transporter 1 (Plasmodium falciparum) (UniProt O97467). Nature of the test: ST_JUDE_LEISH: Cytotoxicity at 2uM final concentration against transgenic Leishmania Mexicana promastigotes LmPfHT that are glucose transport deficient and complemented with the Plasmodium falciparum hexose transporter. Activity is measured by DNA content using SYBR green in vitro.
The target of test [3] is Glucose transporter (Leishmania mexicana) (UniProt O61059). In words: ST_JUDE_LEISH: Cytotoxicity at 2uM final concentration against transgenic Leishmania Mexicana promastigotes LmGT2 that are glucose transport deficient and complemented with the L. Mexicana glucose transporter 2. Activity is measured by DNA content using SYBR green in vitro.

Solute carrier family 2, facilitated glucose transporter member 1 (Homo sapiens), sequence (P11166 whole entry): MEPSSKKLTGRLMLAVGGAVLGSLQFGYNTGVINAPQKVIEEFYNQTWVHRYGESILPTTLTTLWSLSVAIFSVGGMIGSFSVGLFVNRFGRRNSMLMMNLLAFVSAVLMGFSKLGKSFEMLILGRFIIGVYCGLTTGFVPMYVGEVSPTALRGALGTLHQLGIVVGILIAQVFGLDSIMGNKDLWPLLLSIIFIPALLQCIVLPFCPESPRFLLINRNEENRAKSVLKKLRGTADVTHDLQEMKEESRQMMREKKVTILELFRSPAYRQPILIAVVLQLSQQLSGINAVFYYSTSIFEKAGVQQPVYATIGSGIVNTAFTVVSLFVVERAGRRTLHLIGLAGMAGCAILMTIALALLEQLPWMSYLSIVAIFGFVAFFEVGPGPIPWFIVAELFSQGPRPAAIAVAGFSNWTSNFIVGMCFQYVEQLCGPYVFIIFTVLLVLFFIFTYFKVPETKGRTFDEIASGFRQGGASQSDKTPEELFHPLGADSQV

The inhibition is the relative decrease from the control value, in per cent. `CCCCCCNc1cc(C)nc2ccc(OC)cc12`: the values for the inhibition in test [1], in test [2] and in test [3] were 11.1%, 11.4% and 4.54%, respectively.

In the case of `CC(C(=O)N1CCCC1)N1CCN(C(c2ccccc2)c2ccccc2)CC1` (centres undefined), the values for the inhibition in test [1], in test [2] and in test [3] were 2%, 2.36% and 2.74%, respectively.

Consider `O=C(c1ccco1)N1CCN(c2ccc([N+](=O)[O-])c(NC3CC3)c2)CC1`, for which the inhibition was 0.6% in test [1], 0.13% in test [2] and -1.35% in test [3].

Turning to `CCCCCc1cnc2nc(N)nc(N)c2c1C`, the inhibition in test [1] was determined as 13.6%; in test [2], 13.5%; in test [3], 12.4%.

For the compound `CC(Cc1ccc(C(=O)OC(c2ccccc2)c2ccccc2)cc1)NCC(O)c1ccccc1` (centres undefined), the results for the inhibition in test [1], in test [2] and in test [3] were 0.9%, 0.98% and -0.61%, respectively.

With `N#Cc1ccc(N[C@@H](CC2CCCCC2)C(=O)NCc2cc(Cl)cc(Cl)c2)c2ccccc12`, the inhibition in test [1] amounted to 2.42%; in test [2], 5.09%; in test [3], 4.82%.

As for `O=C(NCc1ccc(F)cc1)Nc1ccc(-c2cccc(-c3nc4cc(C(F)(F)F)ccc4[nH]3)c2)cc1`, the inhibition in test [1] was 3.93%; in test [2], 2.38%; in test [3], -0.05%.

For `COc1ccc(-c2ccc(NC(=O)c3cccc(Cl)c3)cc2)cc1CN1CCCC1`, the inhibition in test [1] was found to be 11.7%; in test [2], 2.9%; in test [3] it was 4.28%.

Take `CCCCSc1ccc2nc(-c3c[nH]c4ccc(C#N)cc34)cn2c1`: the results for the inhibition in test [1], in test [2] and in test [3] were -0.49%, 3.17% and 3.81%, respectively.

As to `c1ccc2c(CNCCCCCCNCc3c(OCC4CC4)ccc4ccccc34)c(OCC3CC3)ccc2c1`, the inhibition came to 51.5% in test [1], 69.8% in test [2] and 37.4% in test [3].

As for `N#CCOc1c(C2CCN(CCCCNC(=O)c3ccc(-c4ccc(C(F)(F)F)cc4)cc3)CC2)ccc2c1CCCC2`, the inhibition came to 4.16% in test [1], 3.28% in test [2] and 3.28% in test [3].

In the case of `CNc1cc(-c2ccc3ccnc(N)c3c2)nc(N)n1`, the inhibition in test [1] is -1.76%; in test [2], 0.35%; in test [3] it was -3.58%.

For `Cc1ccc(NCC(=O)Nc2ccc(F)c(Cl)c2)cc1S(=O)(=O)N1CCOCC1`, the inhibition in test [1] was determined as 2.54%; in test [2] it was 1.86%; in test [3] it was 0.32%.

On to `CC(C)COc1ccc(Cl)cc1Cc1nc(-c2nc3cccc(CN4CCN(C)CC4)c3[nH]2)cs1`, for which the inhibition amounted to 0.6% in test [1], 0.77% in test [2] and 0.67% in test [3].

On to `COc1cccc(CN2CCCC(COC(c3ccc(F)cc3)c3ccc(F)cc3)C2)c1O` (centres undefined), for which the inhibition was 0.95% in test [1], 1.89% in test [2] and -0.91% in test [3].

Take `Cc1c(C)c2c(c(C)c1O)CCC(C)(CCC(=O)O)O2` (centres undefined): the inhibition in test [1] is 0.86%; in test [2], 2.15%; in test [3] it was 1.82%.

`COc1ccc2nc(-c3cccc(C)n3)nc(Nc3ccncc3)c2c1`: the figures for the inhibition in test [1], in test [2] and in test [3] were 11.6%, 1.8% and 2.21%, respectively.

`CCN(CC)CCNc1ccnc2[nH]c3ccc([N+](=O)[O-])cc3c12`: the inhibition in test [1] came to 3.68%; in test [2], 3.92%; in test [3] it was 3.99%.

As for `CC(C)C1=C[C@H]2C[C@]3(C4OCCO4)[C@@H]4CC[C@@H](C)[C@H]4C[C@@]2(C(=O)OCC2COCO2)[C@]13C(=O)OC(c1ccccc1)c1ccccc1` (some centres undefined), the inhibition in test [1] was -1.18%; in test [2], -2.48%; in test [3], -1.79%.

On to `Cc1cc(=NN=Cc2ccccc2Cl)c2ccc(F)cc2[nH]1`, for which the inhibition in test [1] came to 6.47%; in test [2], 6.14%; in test [3], 3.93%.

As for `CCCCN(CCCC)CCNC(=O)c1cccc(NC(=O)N2CCc3cc(SC)c(C(F)(F)F)cc32)c1`, the inhibition in test [1] was determined as 3.07%; in test [2] it was 4.24%; in test [3], 2.86%.

`O=C(Nc1cc(C(F)(F)F)cc(C(F)(F)F)c1)NC(CCCN1CCC2(CC1)OCc1ccccc12)c1ccc(Cl)c(Cl)c1` (centres undefined): the inhibition in test [1] is 3%; in test [2], 5.93%; in test [3] it was -0.66%.

In the case of `COc1ccc(-c2ccc(NC(=O)c3ccc(C#N)cc3)cc2)cc1CN1CCCC1`, the inhibition is 1.22% in test [1], 0.11% in test [2] and -3.17% in test [3].

Consider `O=C(NCc1cccc(F)c1)Nc1cccc(-c2cccc(-c3nc4ccccc4[nH]3)c2)c1`, for which the figures for the inhibition in test [1], in test [2] and in test [3] were 7.33%, 5.52% and 7.79%, respectively.

With `O=[N+]([O-])c1cccc(CNCC2CCN(Cc3ccc4ccccc4c3)CC2)c1`, the values for the inhibition in test [1], in test [2] and in test [3] were 16.5%, 3.55% and 2.23%, respectively.

On to `O=C(CSc1nccn1C1CCCCC1)Nc1cc(C(F)(F)F)ccc1Cl`, for which the inhibition in test [1] is 8.56%; in test [2], 9.47%; in test [3], 7.3%.

As for `c1cc(CNC2Cc3ccc(-c4cccs4)cc3C2)cc(-n2ccnc2)c1` (centres undefined), the inhibition in test [1] was 3.39%; in test [2], 0.43%; in test [3] it was 1.86%.

As for `Fc1ccc2[nH]c(-c3cccc(-c4cccc(CNCCN5CCNCC5)c4)c3)nc2c1`, the inhibition came to 2.5% in test [1], 2.3% in test [2] and 0.88% in test [3].

Take `N#Cc1cccc(C(=O)Nc2ccc(-c3cccc(CN4CCC(O)CC4)c3)cc2)c1`: the inhibition is 0.21% in test [1], 0.35% in test [2] and -0.04% in test [3].

On to `N=C(N)Nc1nc(-c2ccc(NC(=N)N3CCC[C@H]3CN3CCCC3)cc2)cs1`, for which the figures for the inhibition in test [1], in test [2] and in test [3] were -0.01%, -0.2% and -0.7%, respectively.

For the compound `COc1cccc(CN2CCCN(Cc3cccc(NC(=O)c4ccc(-c5ccccc5)cc4)c3)CC2)c1`, the figures for the inhibition in test [1], in test [2] and in test [3] were 0.95%, 0.27% and -6.64%, respectively.

Regarding `CC(C)COc1ccc(Cl)cc1Cc1nc(-c2nc3ccc(N4CCN(C)CC4)nc3[nH]2)cs1`, the inhibition in test [1] was -3.46%; in test [2], 1.5%; in test [3], 3.9%.

For `O=C(NC1CC1)c1ccc(N2CCC(c3ccccc3)CC2)nc1`, the values for the inhibition in test [1], in test [2] and in test [3] were 5.99%, 5.01% and 3.25%, respectively.
